PubChem BioAssay (NCI)
About 79,000 compounds went through this panel and 15% of them were active in at least one assay; those are over-represented in the sample as a whole. Rule as the data show it: active = growth inhibition above about 70%; inactive = the rest.

Tests used:
[1] = NCI Yeast Anticancer Drug Screen. Data for the rad50 strain (AID 155);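 also: 0% = growth of vehicle-only cultures of the same strain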; conditions: S. cerevisiae rad50 strain growth inhibition; at 50.0 µM; hits give high values
Method in brief: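 A DNA repair-deficient yeast mutant serves as the test organism; compound-induced growth inhibition is calculated against vehicle-treated cells.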

[2] = NCI Yeast Anticancer Drug Screen. Data for the mec2-1 strain (AID 157); conditions: S. cerevisiae mec2-1 strain, at 50.0 µM, hits give high values
Method in brief: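 Strain: mec2-1 (DNA repair/cell cycle alteration). Compound exposure, then growth measured; inhibition expressed relative to vehicle.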

[3] = NCI Yeast Anticancer Drug Screen. Data for the sgs1 mgt1 strain (AID 161);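 also: 0% = growth of cultures given vehicle only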; conditions: S. cerevisiae sgs1 mgt1 strain, at 50.0 µM, hits give high values
Method in brief: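 Inhibition of yeast growth, normalised to vehicle-treated controls, is reported for a strain bearing genetic alterations in DNA damage repair.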

[4] = NCI Yeast Anticancer Drug Screen. Data for the cln2 rad14 strain (AID 165);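 also: 0% = growth equal to vehicle treated cultures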; conditions: S. cerevisiae cln2 rad14 strain, at 50.0 µM, hits give high values
Method in brief: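 Compounds are applied to the cln2 rad14 yeast strain, and growth is then compared with that of vehicle-treated cultures to give inhibition.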

[5] = NCI Yeast Anticancer Drug Screen. Data for the bub3 strain (AID 167); conditions: S. cerevisiae bub3 mutant strain, at 50.0 µM, hits give high values
Method in brief: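 Inhibition values come from growth of compound-treated mutant yeast normalised to vehicle-treated controls.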

[6] = NCI Yeast Anticancer Drug Screen. Data for the mlh1 rad18 strain (AID 175); conditions: S. cerevisiae mlh1 rad18 strain growth inhibition; at 50.0 µM; hits give high values
Method in brief: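 Read-out is yeast growth inhibition, calculated against vehicle-only controls. The compound was applied to a strain engineered with DNA damage repair alterations.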

Measured: growth inhibition

COc1ccc(OC)c(/C=C/C2=C(C)C(=O)CC(c3cc(OC)ccc3OC)C2C)c1 (stereo unspecified)
inactive: [1] 4.3% | [2] 12.3% | [3] 28.3% | [4] 8.75% | [5] 2.35% | [6] 4.3%

Cc1ccc(NC(=O)Oc2ccc(Cl)cc2Cl)cc1NC(=O)Oc1ccc(Cl)cc1Cl
inactive: [1] -20.1% | [2] -1.15% | [3] -13.3% | [4] -13.1% | [5] -3.2% | [6] -42.7%

COc1cc2c[n+](C)c(-c3ccc(Cl)c(Cl)c3)c(OC)c2cc1OC
inactive: [1] 56.1% | [2] 8.15% | [3] 41.5% | [4] 31.4% | [5] 14.9% | [6] 41.5%

Cc1cc(CN2CCCCC2)c(O)c(CN2CCCCC2)c1
inactive: [1] -4.3% | [2] -18.9% | [3] -13.4% | [4] -0.2% | [5] -29.4% | [6] -7.05%

Cc1n[nH]c(=O)[nH]c1=O
inactive: [1] -25.2% | [2] -24.8% | [3] -2.7% | [4] 3.45% | [5] -0.85% | [6] 2.55%

CC(C)(C)CI
inactive: [1] 15.6% | [2] 3.85% | [3] 7.65% | [4] 4.9% | [5] -11.2% | [6] -35.3%

c1ccc(OCCCCN2CCNCC2)cc1
inactive: [1] 1.85% | [2] -14.3% | [3] 14.3% | [4] -10.1% | [5] 8.3% | [6] -10.2%

COc1c2c(cc3c1-c1c(cc4c(c1OC)OCO4)CC(C)C(C)C3)OCO2 (stereo unspecified)
inactive: [1] 12.4% | [2] 24.4% | [3] 21% | [4] 15.2% | [5] 40.1% | [6] 29.6%

CCCCCCCC/C=C/CCCCCCCC(=O)O
inactive: [1] -25% | [2] -37.2% | [3] -20.6% | [4] -16.8% | [5] -16.2% | [6] -50.9%

Nc1ccc(C(=O)O)c([N+](=O)[O-])c1
inactive: [1] 0.7% | [2] -2.45% | [3] -0.5% | [4] -30.9% | [5] -11.7% | [6] -2.1%

CC1(C)OC(=O)C=C[C@@]2(C)C1CC(=O)C1(C)C2CCC2(C)C(c3ccoc3)OC(=O)[C@H]3O[C@]321 (stereo partly specified)
inactive: [1] 2.55% | [2] -24.3% | [3] 11.3% | [4] 9.95% | [5] -7% | [6] -6.25%

O=C(/C=C/c1ccccc1)Sc1ccccc1
inactive: [1] -2% | [2] -7.6% | [3] 13.2% | [4] -1.75% | [5] -8.1% | [6] 1.65%

CC(=O)CC(=O)NCc1ccncc1
inactive: [1] -5.85% | [2] 8.1% | [3] 12.1% | [4] -44.3% | [5] 26.9% | [6] -1.9%

Cc1cc2c(cc1C)NC1=C(N2)OC(c2ccc(C3OC4=C(Nc5cc(C)c(C)cc5N4)C3=O)cc2)C1=O (stereo unspecified)
inactive: [1] 32.2% | [2] 14.8% | [3] 9.95% | [4] 16.5% | [5] 0.75% | [6] 29.6%

CC(=O)CC(=O)N1CCN(C(=O)CC(C)=O)C(C)C1 (stereo unspecified)
inactive: [1] -7.95% | [2] -58.5% | [3] 6.05% | [4] 1.8% | [5] -11.7% | [6] -6.75%

CCCNC(=O)OCC#CCOC(=O)NCCC
inactive: [1] 2.5% | [2] -4.15% | [3] 15.4% | [4] -38.5% | [5] 12.5% | [6] -6.1%

OCc1ccncc1
inactive: [1] -5.85% | [2] -13.2% | [3] -9.65% | [4] -47.4% | [5] 10.4% | [6] -2.05%

Cc1c(O)c2ccccc2n(C)c1=O
inactive: [1] -9.45% | [2] -12.4% | [3] -15.7% | [4] -6.1% | [5] 3.85% | [6] -6.8%

Nc1nnc2nc(CC(=O)c3ccccn3)/c(=C/C(=O)c3ccccn3)n12
inactive: [1] -7.3% | [2] -13.7% | [3] -2.8% | [4] -43.3% | [5] -26.9% | [6] -23.1%

CCCNC(=O)Nc1ccc(Nc2ccccc2)cc1
inactive: [1] 5.9% | [2] 2.5% | [3] -0.5% | [4] 4.4% | [5] 18.2% | [6] 2%

CC(=O)N/N=C1/NN(C(C)=O)C2(S1)C(=O)Nc1ccc(C)cc12 (stereo unspecified)
inactive: [1] -4.15% | [2] 38.8% | [3] 40.1% | [4] 28.8% | [5] 24.8% | [6] 7.7%

COc1cccc(OC)c1OC(=O)/C=C\C(=O)Oc1c(OC)cccc1OC
inactive: [1] 29.9% | [2] -8.65% | [3] 18.8% | [4] -3.75% | [5] -2.05% | [6] 20.8%

O=C1NC(c2ccc(Cl)cc2)(c2ccc(Cl)cc2)C(=O)N1Cl
inactive: [1] -4.8% | [2] -1.6% | [3] 8.05% | [4] 16.9% | [5] 11.6% | [6] -16.4%

Cc1ccc(Nc2nnc(-c3ccc4c(c3)OCO4)o2)c(C)c1
inactive: [1] 22.8% | [2] 1.6% | [3] -4.4% | [4] -2.15% | [5] -4% | [6] 14.8%

O=[N+]([O-])c1ccc2nc(-c3ccccc3[N+](=O)[O-])[nH]c2c1
inactive: [1] 0.2% | [2] 0.85% | [3] 2.5% | [4] -49.5% | [5] -7.35% | [6] -5.15%

COc1ccc(C(=O)CC(c2ccccc2)[C@H]2C(c3ccc(OC)cc3)=Nc3c(nc(SC)n(C)c3=O)NC2c2ccccc2)cc1 (stereo partly specified)
inactive: [1] 16.8% | [2] 7.55% | [3] 20.6% | [4] 12.7% | [5] -0.35% | [6] 19.2%

CC(O)C1OC(n2cnc3c(=S)nc[nH]c32)C(O)C1O (stereo unspecified)
inactive: [1] 7.5% | [2] 15.7% | [3] 0.6% | [4] -98.1% | [5] -4.85% | [6] -13.3%

FC(F)(F)c1nc(=S)c2cn[nH]c2[nH]1
inactive: [1] 4.35% | [2] 31.1% | [3] 8.45% | [4] -12.2% | [5] 35.5% | [6] -5.3%

Cc1cc2c(cc1C)-c1c(N)nc(N)nc1CC2
inactive: [1] 2.2% | [2] 9.95% | [3] -8.6% | [4] -29.2% | [5] -15% | [6] 12.7%

C=CC(=O)OCCCS(=O)(=O)[O-].C=CC(=O)OCCCS(=O)(=O)[O-].NC1CCCCC1N.[Pt+4]
inactive: [1] 3.05% | [2] -7.75% | [3] -4.25% | [4] 37.5% | [5] 14.1% | [6] 9.75%

N/N=C(\N)SCCCCCCS/C(N)=N/N
inactive: [1] -10.8% | [2] 2.15% | [3] 24% | [4] 41.5% | [5] 39.9% | [6] -5.2%

c1ccc(Cn2nnnc2Nc2ccccc2)cc1
inactive: [1] -19.2% | [2] -10.7% | [3] -3.65% | [4] 19.8% | [5] 26.4% | [6] 10.4%

O=c1[nH]c(=O)n(C2CC(O)C(CO)O2)cc1NN=NCCc1ccccc1 (stereo unspecified)
inactive: [1] -24.3% | [2] 0.75% | [3] 5.05% | [4] 4.85% | [5] 1.9% | [6] 10.8%

NC(=NCc1ccncc1)N/N=C\c1ccnc2ccccc12
inactive: [1] 4.15% | [2] 10.9% | [3] 7.75% | [4] -13.7% | [5] -9.5% | [6] 7.75%

NC(=O)N/N=C(\CC1OC(=O)c2ccccc21)c1ccc([N+](=O)[O-])cc1 (stereo unspecified)
inactive: [1] 5.4% | [2] 3.85% | [3] -17.6% | [4] 3.85% | [5] -23.9% | [6] 0%

FC(F)(F)c1cccc2[nH]cnc12
inactive: [1] -24.6% | [2] -2.85% | [3] 6.25% | [4] -12.4% | [5] -4.65% | [6] 2.3%

Cc1c(C(=O)CC(=O)C(=O)Nc2ccc(Cl)cc2)[n+](=O)c2ccccc2n1[O-]
inactive: [1] 9.9% | [2] -2.25% | [3] 0.65% | [4] 19.4% | [5] 8.35% | [6] -0.3%

O=C([O-])C[n+]1ccccc1/C=C/c1ccccc1
inactive: [1] -19.2% | [2] 1.8% | [3] -23.1% | [4] -15.2% | [5] -7.75% | [6] -23.9%

CCCCc1ccncc1
inactive: [1] 5.3% | [2] 4.55% | [3] 18.6% | [4] -25.9% | [5] 8.55% | [6] 19.6%

COc1ccc(C(=O)C(C)CN2CCOCC2)cc1 (stereo unspecified)
inactive: [1] 68.1% | [2] 22.6% | [3] 40.5% | [4] 32.6% | [5] 52.8% | [6] 53.5%

Cc1ccc(S(=O)(=O)Nn2c(O)c(C#N)c(-c3ccc(N(C)C)cc3)c(C#N)c2=O)cc1
inactive: [1] -6.7% | [2] -20.1% | [3] -44.5% | [4] 1.7% | [5] -19.1% | [6] -20.9%
